# Experimental data published in PubChem BioAssay (NCATS).
# Results filed as inconclusive are left out. Values without a mark were called inactive. Calls of active or inactive are those of the source. Calls follow the shape of the dose curve; as a rule, active = well fitted inhibition curve with a large enough effect; inconclusive = small, poorly fitted or top-dose-only effect, or effect the other way; inactive = no such curve, though single readings can be large or run the other way.
# Experiment: High Content Imaging Cell-Based qHTS for Inhibitors of the mTORC1 Signaling Pathway in MEF Cells (AID 2667);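 as to activity change, negative = inhibition: Tsc2-/- p53-/- MEFs stably re-expressing wild-type Tsc2 exposed 24 h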
# Settings: series mostly up to 38.3 µM; activity change, negative = inhibition: at the top concentration
# Description: NIH Molecular Libraries Probe Production Centers Network [MLPCN]
# NIH Chemical Genomics Center [NCGC]
# Assay Submitter (PI): Blenis, John; Hoffman, Greg; Harvard University
# NCGC Assay Overview: The mammalian target of rapamycin (mTOR) is an intracellular serine/threonine kinase Aberrant regulation of mTOR signaling plays a causative role in a number of human diseases, including cancer, benign tumors such as lymphangioleiomyomatosis (LAM) and Tuberous Sclerosis Complex (TSC), and metabolic diseases such as diabetes and obesity. This project aims to identify inhibitors of ribosomal protein S6 (rpS6) phosphorylation. The phosphorylation of rpS6 is a key event downstream of mTOR activation. The assay uses a phospho-specific antibody of phospho-rpS6 to detect inhibitors of mTOR activation. Mutations in the Tsc1 and Tsc2 genes are the underlying genetic lesions responsible for TSC, causing constitutive activation of the mTORC1 pathway and leading to profound effects on cell metabolism. Aberrant metabolism in cancer has recently received significant attention as a target to develop therapeutic agents in the treatment of cancer.1 As Tsc2-/- cells have lost the ability to respond to energy and growth factor deprivation, these cells are unable to properly down regulate cellular biosynthetic processes in response to metabolic stress, and are thus extremely sensitive to glucose deprivation-induced death.2 A central goal of this project is to explore the unique cell survival and metabolic properties of cells with Tsc1 or Tsc2 by screening for compounds that selectively target the Tsc2-/- MEFs by screening both Tsc2-/- and WT MEF cell lines. We hope to better understand these aspects of TSC physiology in order to exploit them for therapeutic benefit.
# NCGC IN Cell Assay Protocol:
# For quantitative high throughput analysis of mTORC1 signaling, we developed a cell-based assay for immuno-fluorescence based detection of rpS6 phosphorylation on the Acumen Explorer that will be used a platform for the primary small molecule screen. Mouse embryonic fibroblasts (MEFs) are cultured in 1536-well plates using DMEM + 10% FBS. Twenty-four hrs after plating, test compounds (solubilized in DMSO) are delivered and incubated with the cells for 24 hrs at 37 degree Celsius. Following the incubation, media with compound is aspirated and the cells are fixed in 4% paraformaldehyde (PFA) containing PBS + 0.2% TX-100. Next, PFA is aspirated, cells are washed two times with PBS plus 0.2% TX-100 and the cells are blocked for 1 hr at room temperature (blocking buffer: LiCOR Blocking Buffer plus 0.2% TX-100). This is followed by aspiration and staining with Alexa-488 conjugated-phospho-rpS6 Ser235/236 antibody for 2 hours at room temperature (Cell Signaling Technology # 4803, 1:50 dilution in blocking buffer). Cells are washed two times with PBS plus 0.2% TX-100, and stained with 10 uM propidium iodide (PI) for 20-25 minutes for cell number measurement (1:500 dilution of Hoescht staining is also added for IN Cell imaging). Active wells which are selected (based on Acumen results) are imaged on the IN Cell 1000 (GE Healthcare) using the D360/40X and HQ480/40X excitation filters for the Hoechst and Alexa-488 cytoplasmic stains, respectively. The fluorescence emission filters used were HQ460/40M and HQ535/50M for the Hoechst and Alexa-488 cytoplasmic stains, respectively. The normalized phospho-S6 staining is calculated as the ratio of […] for the single concentration rapamycin control ([…] nM) and DMSO columns. […] Inhibition of the pathway is defined based on the normalized phospho-S6 intensity in rapamycin treated cells. Each treatment is reported as the % positive cells in the well, where thresholds are defined by selecting wells with the highest and lowest signal and differentiating between the % non-active and % active populations. […]
# Potency is read from the fitted curve at half-maximal effect.
Structure (SMILES),"activity change, negative = inhibition",Potency
O=C(O)c1cc[c]([Hg][Cl])cc1,-100%,–
COc1cc(CC(C)N)c(OC)cc1I (stereo not given),-100%,–
C[N+]1(C)C2CCC1CC(OC(=O)c1c[nH]c3ccccc13)C2 (stereo not given),-100%,–
C=CCN1CC[C@]23c4c5ccc(O)c4O[C@H]2/C(=N/NC(=O)c2ccccc2)CC[C@@]3(O)[C@H]1C5,-100%,–
C=CCN1CCc2cccc3c2[C@H]1Cc1ccc(O)c(O)c1-3,–,7.36 µM (active)
O=S1(=O)N(CCN2CC=C(c3c[nH]c4cc(F)ccc34)CC2)c2cccc3c2N1CCC3,-100%,–
COc1ccc(OC)c(C(O)C(C)N)c1 (stereo not given),-100%,–
CC(=O)NBr,-100%,–
C[C@H](N)CN1CCc2ccc(Br)cc21,-100%,–
OCc1cnc[nH]1,-100%,–
NC(C(=O)O)c1cc(=O)[nH]o1 (stereo not given),-100%,–
CN(C(=O)Cc1ccc(Cl)c(Cl)c1)C(CN1CCCC1)c1cccc(OCC(=O)O)c1 (stereo not given),-100%,–
NCC(CP(=O)(O)O)c1ccc(Cl)cc1 (stereo not given),-100%,–
C/C(O)=C(\C#N)C(=O)Nc1cc(Br)ccc1Br,-100%,–
C[C@@H]1O[C@@H](O[C@H]2C[C@@H](O)[C@]3(CO)[C@@H]4C(CC[C@]3(O)C2)[C@@]2(O)CC[C@H]([C@@H]3COC(=O)C3)[C@@]2(C)C[C@H]4O)[C@H](O)[C@H](O)[C@H]1O (stereo not given in full),-100%,–
CC(C)NP(=O)(NC(C)C)OP(=O)(NC(C)C)NC(C)C,-100%,–
Nc1ccc(CCN2CCN(c3cccc(C(F)(F)F)c3)CC2)cc1,-43.2%,–
CC(C)(C)c1o[nH]c(=O)c1CC(N)C(=O)O (stereo not given),-100%,–
C[C@]12Cc3cn4c(nc3C=C1CCC1C2CC[C@@]2(C)[C@H]1CC[C@@]2(O)C#N)nc1ccccc14 (stereo not given in full),-100%,–
CCCN(CCC)C1Cc2cc(OC)c(OC)cc2C1,-100%,–

Structure (SMILES),"activity change, negative = inhibition",Potency
NC(Cc1ccc(N(CCCl)CCCl)cc1)C(=O)O (stereo not given),-100%,–
CCCC[N+]1(C)C2CC(OC(=O)[C@H](CO)c3ccccc3)CC1C1OC12 (stereo not given in full),-100%,–
C[C@H](N)Cc1cccc(C(F)(F)F)c1,-100%,–
NCC(O)c1cc(O)c(O)cc1F (stereo not given),-100%,–
c1ccc2c(N3CCNCC3)cccc2c1,-100%,–
C[C@@H]1O[C@H](C[N+](C)(C)C)CS1,-100%,–
Cc1cc([C@@H]2CCCN2C)on1,-100%,–
C[N+](C)(C)CC#CCOC(=O)Nc1cccc(Cl)c1,-100%,–
CCCN(CCC)C1CCc2cccc(O)c2C1 (stereo not given),-100%,–
CCCN1CCc2cccc3c2[C@H]1Cc1ccc(O)c(O)c1-3,-100%,–
CN1CC[C@@]2(C)c3cc(OC(=O)Nc4ccccc4)ccc3N(C)[C@@H]12,-100%,–
CN1CCC(c2c[nH]c3ccc(O)cc23)CC1,-100%,–
Cc1o[nH]c(=O)c1CC(N)C(=O)O (stereo not given),-100%,–
C[N+]1(C)CCN(c2ccccc2)CC1,-100%,–
CC(C)(C)c1cc(C=C(C#N)C#N)cc(C(C)(C)C)c1O,–,2.33 µM (active)
CCOC(=O)c1ncn2c1[C@@H]1CCCN1C(=O)c1cc(OC)ccc1-2,-100%,–
C[N+](C)(C)CCOC(=O)CBr,-100%,–
N=C(N)c1ccc(CS(=O)(=O)F)cc1,-100%,–
NC(N)=NOCC[C@H](N)C(=O)O,-100%,–
N#C/C(=C/c1ccc(O)c(O)c1)C(N)=S,-100%,–
